Assay results as given in PubChem BioAssay AID1159580 (chemical genetic matrix, 2015).
Hit rate of the full screen: of about 5,500 compounds, about 2,000 (36%) were called active. Not shown: some 18% with an inconclusive outcome. No stated cut-off is given here; in the data, active means normalized growth mostly below about 0.91 (no sharp cut-off); inconclusive means no clear call, values can overlap the other calls; inactive means mostly above about 0.92. The list shows a part of the results.

Assay: chemical genetic growth profiling, strain panel (AID 1159580);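 further: tested at 20 µM; growth read once vehicle control cultures reached saturation at 30 °C; 1 = growth at the plate median or of vehicle wells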
Details: growth OD

Measured: normalized growth

CC(=O)NC(=O)/C(C#N)=C/N1CCN(Cc2ccccc2)CC1
inactive: S. cerevisiae deletion strains, locus YAL013W, strain DEP1, stronger effect = lower value 0.987 | S. cerevisiae deletion strains, locus YBR229C, strain ROT2, stronger effect = lower value 0.989 | S. cerevisiae deletion strains, locus YDL101C, strain DUN1, stronger effect = lower value 1.01 | S. cerevisiae deletion strains, locus YDL134C, strain PPH21, stronger effect = lower value 1.01 | S. cerevisiae deletion strains, locus YDR150W, strain NUM1, stronger effect = lower value 0.969 | S. cerevisiae deletion strains, locus YEL061C, strain CIN8, stronger effect = lower value 0.996 | S. cerevisiae deletion strains, locus YGR078C, strain PAC10, stronger effect = lower value 0.994 | S. cerevisiae deletion strains, locus YHR030C, strain SLT2, stronger effect = lower value 0.947 | S. cerevisiae deletion strains, locus YHR087W, strain rtc3, stronger effect = lower value 0.994 | S. cerevisiae deletion strains, locus YJR043C, strain POL32, stronger effect = lower value 0.976 | S. cerevisiae deletion strains, locus YJR075W, strain HOC1, stronger effect = lower value 1.01 | S. cerevisiae deletion strains, locus YKL190W, strain CNB1, stronger effect = lower value 1 | S. cerevisiae deletion strains, locus YLR039C, strain RIC1, stronger effect = lower value 1.01 | S. cerevisiae deletion strains, locus YLR058C, strain SHM2 (second series), stronger effect = lower value 0.988 | S. cerevisiae deletion strains, locus YLR085C, strain ARP6, stronger effect = lower value 1.07 | S. cerevisiae deletion strains, locus YLR262C, strain YPT6, stronger effect = lower value 0.982 | S. cerevisiae deletion strains, locus YML094W, strain GIM5, stronger effect = lower value 1.01 | S. cerevisiae deletion strains, locus YMR219W, strain ESC1, stronger effect = lower value 1 | S. cerevisiae deletion strains, locus YMR263W, strain SAP30, stronger effect = lower value 0.997 | S. cerevisiae deletion strains, locus YMR307W, strain GAS1, stronger effect = lower value 1.11 | S. cerevisiae deletion strains, locus YNL128W, strain TEP1, stronger effect = lower value 0.981 | S. cerevisiae deletion strains, locus YNL153C, strain GIM3, stronger effect = lower value 0.977 | S. cerevisiae deletion strains, locus YNL298W, strain CLA4 (second series), stronger effect = lower value 0.95 | S. cerevisiae deletion strains, locus YNL322C, strain KRE1, stronger effect = lower value 0.991 | S. cerevisiae deletion strains, locus YNR030W, strain Alg12, stronger effect = lower value 0.987 | S. cerevisiae deletion strains, locus YPL055C, strain LGE1, stronger effect = lower value 1.05 | S. cerevisiae deletion strains, locus YPL241C, strain CIN2, stronger effect = lower value 0.989 | S. cerevisiae deletion strains, locus YPR135W, strain CTF4, stronger effect = lower value 0.886 | S. cerevisiae strains, strain wild type, stronger effect = lower value 0.974
